From the supplement of paper PMC12350171
Where a name gives a salt, the structure may show the parent alone. Values without a mark were called inactive.

Tests used:
Settings in all cases: 20 µM
[1] = test system: Salmonella enterica typhimurium; assay: growth AUC normalised to DMSO control (fraction of control); higher = less growth inhibition, active = hit call of the paper
In short: (§1)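 Pathogens passaged twice anaerobically were inoculated at a starting OD578 of 0.01 into pre-reduced mGAM plates with drug at 20 μM and 1% DMSO, sealed with breathable membranes. Haemophilus parainfluenzae medium was supplemented with hemin and NAD. OD578 was read hourly for 24 h, with three biological replicates. Growth-curve AUC was computed by the trapezoidal rule up to the exponential-to-stationary transition and normalised to DMSO controls on the same plate.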

Shigella flexneri = assay: as above
In short: as §1

Vibrio cholerae = assay: as above
In short: as §1

[2] = test system: Yersinia pseudotuberculosis; assay: as above
In short: as §1

P. vulgatus RND KO = assay: growth AUC normalised to DMSO control (median) (fraction of control); higher = less growth inhibition, active = hit call of the paper
In short: (§2)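 Strains were passaged twice overnight without oxygen, then grown in mGAM in 96-well plates with each approved-drug library compound at 20 μM and 1% DMSO, starting at OD578 0.01. OD578 was read hourly for 24 h inside an anaerobic incubator. Curves were truncated at entry into stationary phase, and the trapezoidal-rule area under the curve was normalised to same-plate vehicle wells. The value is the median across three biological replicates.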

P. vulgatus WT = assay: as above
In short: as §2

[3] = test system: S. enterica typhimurium WT; assay: as above
In short: as §2

[4] = test system: S. enterica typhimurium tolC KO; assay: as above
In short: as §2
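Throughout, for growth AUC normalised to DMSO control (median): active when median AUC fell below 0.1.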

SMILES | growth AUC normalised to DMSO control [1] | growth AUC normalised to DMSO control (Shigella flexneri) | growth AUC normalised to DMSO control (Vibrio cholerae) | growth AUC normalised to DMSO control [2] | growth AUC normalised to DMSO control (P. vulgatus RND KO) | growth AUC normalised to DMSO control (P. vulgatus WT) | growth AUC normalised to DMSO control [3] | growth AUC normalised to DMSO control [4]
CCN[C@H]1CN(CCCOC)S(=O)(=O)c2sc(S(N)(=O)=O)cc21 [Brinzolamide] | 0.965 | 0.952 | 0.965 | 0.989 | 0.986 | 0.973 | 0.995 | 1
O=C(O)COC(=O)Cc1ccccc1Nc1c(Cl)cccc1Cl [Aceclofenac] | 0.995 | 0.979 | 0.979 | 0.999 | 0.995 | 0.983 | 1.01 | 0.998
O=C(O)Cc1ccc(-c2ccccc2)cc1 [Felbinac] | 1.03 | 0.977 | 0.996 | 0.994 | 1 | 1.01 | 1.01 | 0.988
CN(C/C=C/c1ccccc1)Cc1cccc2ccccc12 [Naftifine hydrochloride] | 1.01 | 1.01 | 0.933 | 1.04 | 0.996 | 1.01 | 0.998 | 0.932
O=c1oc2ccccc2c(O)c1Cc1c(O)c2ccccc2oc1=O [Dicumarol] | 0.986 | 1 | 0.891 | 1 | 0.877 | 0.945 | 1 | 0.891
COc1cc(C(=O)OCCCN2CCCN(CCCOC(=O)c3cc(OC)c(OC)c(OC)c3)CC2)cc(OC)c1OC [Dilazep dihydrochloride] | 1 | 1.03 | 1.01 | 0.989 | 0.993 | 0.989 | 1 | 0.978
CSc1ccc2c(c1)N(CCC1CCCCN1C)c1ccccc1S2 (stereo not given) [Thioridazine hydrochloride] | 0.978 | 1 | 0.957 | 0.975 | 0.88 | 0.796 | 0.99 | 0.957
CC(C)(CO)[C@@H](O)C(=O)NCCCO [(D)-Panthenol] | 0.999 | 1.02 | 0.998 | 0.99 | 0.995 | 0.979 | 1 | 1
CCCCC(C)(O)C/C=C/[C@H]1[C@H](O)CC(=O)[C@@H]1CCCCCCC(=O)OC (mixture of isomers) [Misoprostol] | 1.02 | 1.01 | 1.02 | 1.01 | 0.996 | 0.992 | 1.01 | 0.991
Clc1ccc(COC(Cn2ccnc2)c2ccc(Cl)cc2Cl)cc1 (stereo not given) [Econazole nitrate] | 0.977 | 0.987 | 0.962 | 1.01 | 0.899 | 0.902 | 1 | 0.912
COc1cc(NC(C)CCCN)c2ncccc2c1 (stereo not given) [Primaquine diphosphate] | 0.998 | 1.01 | 1.01 | 1.02 | 1.01 | 1.02 | 1.01 | 0.998
CC(C)/N=c1\cc2n(-c3ccc(Cl)cc3)c3ccccc3nc-2cc1Nc1ccc(Cl)cc1 [Clofazimine] | 0.99 | 0.996 | 1 | 1.03 | 0.0291 (active) | 0.0974 (active) | 0.972 | 1.02
CCc1ccc(CCOc2ccc(CC3SC(=O)NC3=O)cc2)nc1 (stereo not given) [Pioglitazone] | 0.967 | 0.958 | 0.911 | 0.922 | 0.994 | 0.992 | 0.996 | 0.993
CCN(CC)CC(=O)Nc1c(C)cccc1C [Lidocaine hydrochloride] | 0.999 | 1.02 | 1.01 | 1 | 1.02 | 1.03 | 0.963 | 0.996
O=C1C(CC[S+]([O-])c2ccccc2)C(=O)N(c2ccccc2)N1c1ccccc1 (stereo not given) [Sulfinpyrazone] | 0.996 | 1 | 1 | 0.971 | 1 | 1.01 | 0.998 | 0.985
Nc1ccc(C(=O)NCC(=O)O)cc1 [Aminohippuric acid] | 1.03 | 0.989 | 0.998 | 0.997 | 0.992 | 1.01 | 1.01 | 0.999
CN(C)CCN(Cc1ccc(Cl)cc1)c1ccccn1 [Chloropyramine hydrochloride] | 0.97 | 1.03 | 0.977 | 1.02 | 1.07 | 1.05 | 0.988 | 0.953
CCOc1ccccc1OC(c1ccccc1)C1CNCCO1 (stereo not given) [Reboxetine mesylate] | 0.991 | 0.986 | 1.01 | 0.995 | 1.01 | 1.01 | 1 | 0.988
c1ccc2c(CC3=NCCN3)cccc2c1 [Naphazoline hydrochloride] | 0.994 | 1.01 | 1.01 | 1 | 0.958 | 0.943 | 0.992 | 0.999
COc1ccccc1O [Guaiacol] | 0.991 | 0.976 | 0.992 | 0.999 | 0.99 | 1 | 0.997 | 1
CC[N+](C)(CC)CCOC(=O)C1c2ccccc2Oc2ccccc21 [Methantheline bromide] | 1 | 1.01 | 0.973 | 1 | 0.972 | 0.981 | 1 | 0.995
OCc1cc(C(O)CNCCCCCCOCCCCc2ccccc2)ccc1O (stereo not given) [Salmeterol] | 0.997 | 0.995 | 1 | 0.959 | 0.977 | 0.962 | 0.995 | 0.946
COc1ccc(C(=O)c2ccccc2)c(O)c1 [Oxybenzone] | 1.03 | 1.03 | 1 | 1 | 1.05 | 1.06 | 1 | 0.954
CNC(=C[N+](=O)[O-])NCCSCc1csc(CN(C)C)n1 [Nizatidine] | 0.998 | 0.989 | 0.997 | 1 | 1.03 | 1.04 | 1.02 | 0.989
CCn1cc(C(=O)O)c(=O)c2cc(F)c(N3CCNC(C)C3)c(F)c21 (stereo not given) [Lomefloxacin hydrochloride] | 0.00422 (active) | 0.0101 (active) | 0.0243 (active) | 0.0292 (active) | 0.035 (active) | 0.11 | 0.0147 (active) | 0.0041 (active)
COCC(=O)Nc1c(I)c(C(=O)NCC(O)CO)c(I)c(C(=O)N(C)CC(O)CO)c1I (stereo not given) [Iopromide] | 1 | 1.03 | 1.06 | 1.02 | 1.05 | 1.05 | 1.02 | 1.01
Clc1ccc(COC(Cn2ccnc2)c2ccc(Cl)cc2Cl)c(Cl)c1 (stereo not given) [Miconazole] | 0.997 | 1.01 | 0.995 | 1.03 | 0.938 | 0.927 | 0.993 | 0.98
CN(C)CCOC(=O)COc1ccc(Cl)cc1 [Meclofenoxate hydrochloride] | 0.977 | 0.942 | 0.977 | 0.935 | 0.996 | 0.985 | 1.01 | 0.995
NS(=O)(=O)c1cc2c(cc1Cl)N=C(CSCc1ccccc1)NS2(=O)=O [Benzthiazide] | 0.998 | 0.958 | 0.947 | 1.01 | 0.99 | 0.992 | 1.01 | 0.996
CC(=O)OCC(=O)NCCCOc1cccc(CN2CCCCC2)c1 [Roxatidine acetate hydrochloride] | 0.99 | 0.981 | 1 | 0.939 | 0.996 | 0.985 | 0.994 | 0.986
